Compounds with a hit are over-represented: about 1.1% of the library has one in this group of screens.
IP6K1 inh: inhibitors of human IP6K1 | Q92551 | IP6K1 kinase, ADP-Glo luminescence, 2 h; active compounds read low | activity change, % (series mostly up to about 58 µM) | 140,000 compounds, 0.81% hits; in the data active = activity change below about -25%
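ADP-Glo luminescence measures ADP made by human IP6K1 during a 2 h RT reaction with ATP/IP6 (mix at 1.3 mM/130 uM); top library doses 57.5 and 19.1 uM final.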
SNCA viab count: cell viability loss counter-screen | 150,000 compounds, 0.12% hits | HEK-293-SNCA-luc viability, GF-AFC fluorescence, 24 h | Potency, µM (titrated, usually from 57.1 µM), actives largely listed as cytotoxic; also: nearly all actives have a fitted effect of over 30% in size
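HEK-293-SNCA-luc cells (1500/well) plated 24 h, then exposed 24 h to a dilution series; GF-AFC added 30 min at 37C, fluorescence 405/540 nm; normalised to medium-only and DMSO wells, Hill fit.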
SNCA expr inh: inhibitors of alpha-synuclein (SNCA) gene expression | Potency, µM (titrated, usually from 57.2 µM), actives largely listed as inhibitors | HEK-293 SNCA-luciferase knock-in, luminescence, 24 h | 140,000 compounds, 0.17% hits; also: nearly all actives have a fitted effect of over 45% in size
GPT2 inh: inhibitors of human GPT2 alanine aminotransferase; Q8TD30; Recombinant GPT2, coupled pyruvate oxidase/HRP Amplex Red fluorescence; Potency, µM (highest dose often 57.7 µM), hits mostly inhibitors; 100,000 compounds, 0.25% hits; also: nearly all actives have a fitted effect of over 60% in size
Target sequence (Q8TD30 whole entry, looked up): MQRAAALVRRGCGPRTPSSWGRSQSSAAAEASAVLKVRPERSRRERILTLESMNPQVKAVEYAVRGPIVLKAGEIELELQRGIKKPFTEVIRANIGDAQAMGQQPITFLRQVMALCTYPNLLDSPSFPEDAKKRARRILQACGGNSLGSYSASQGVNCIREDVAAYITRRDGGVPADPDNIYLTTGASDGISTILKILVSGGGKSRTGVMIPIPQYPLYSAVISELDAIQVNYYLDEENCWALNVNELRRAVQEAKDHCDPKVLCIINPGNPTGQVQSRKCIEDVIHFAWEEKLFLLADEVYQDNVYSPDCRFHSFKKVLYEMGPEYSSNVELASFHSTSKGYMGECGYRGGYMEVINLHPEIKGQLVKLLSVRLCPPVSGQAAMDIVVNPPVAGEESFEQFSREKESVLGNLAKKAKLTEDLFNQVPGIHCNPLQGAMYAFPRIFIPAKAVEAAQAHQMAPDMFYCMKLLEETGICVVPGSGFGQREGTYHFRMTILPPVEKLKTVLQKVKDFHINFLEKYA
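Fluorescence of coupled pyruvate oxidase/HRP/Amplex Red system (50uM Amplex, 30 min, dark) reports pyruvate formed by GPT2. Enzyme reaction: 10ng/uL GPT2, 2mM L-alanine, 250uM a-KG, 30 min room temperature, pH 7.5; 50uM AOA control.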
IP6K1 conf: human IP6K1 inhibition, confirmatory; shares compounds with IP6K1 inh; recombinant IP6K1 kinase, ADP-Glo luminescence, 2 h; Potency, µM (top dose mostly 49 µM), actives largely listed as inhibitors; 1,200 compounds, 13% hits; also: nearly all actives have a fitted effect of over 65% in size
Of the large screens only hits and unclear results are named; the others gave an inactive call (follow-up assays come after a bar, where shown); ! = not active in a repeat. Unless noted, calls follow the shape of the dose curve; as a rule, active = well fitted curve in the direction sought with a large enough effect; inconclusive = small, poorly fitted or top-dose-only effect, or another doubt; inactive = no such curve, though single readings can be large; an effect the other way counts as inactive or inconclusive.

Cc1nn(-c2ccccc2)c2c1C(C)N(C1CCN(C(=O)c3ccc(Cl)nc3)CC1)C2=O (stereo not given)	none (no result: SNCA viab count, SNCA expr inh, GPT2 inh)
CC(C)OC(=O)N(C)Cc1cccc(N2CCN(S(=O)(=O)c3c(Cl)cccc3Cl)CC2)c1F	none (no result: SNCA viab count, SNCA expr inh, GPT2 inh)
Cc1nn2c(c1-c1ccnn1C(C)C)N(Cc1ccc(O)cc1)CCC2	none
CCc1ccccc1N(CC)C(=O)c1cc2c(s1)-c1ccccc1SC2	IP6K1 inh -26 (no result: GPT2 inh) | IP6K1 conf inactive
Cc1ccc(NC(=O)/C(C#N)=C/c2cc(C)n(-c3ccc(Br)cc3)c2C)cc1C	IP6K1 inh -28.6, SNCA viab count inconclusive, SNCA expr inh inconclusive (no result: GPT2 inh) | IP6K1 conf inactive
Cn1cc(-c2ccc(O)c(F)c2)c2nc(COc3ccc(Cl)cc3)cn2c1=O	none
Cc1nn(-c2ccccc2)c2c1C(C1CC1)N(CC1CN(C(=O)C3CCCC3)C1)C2=O (stereo not given)	none (no result: SNCA viab count, SNCA expr inh, GPT2 inh)
C/C=C(\C)C(=O)O[C@H]1C=C(CO)C(=O)[C@H](OC(C)=O)[C@H]1C(C)C	SNCA viab count inconclusive (no result: SNCA expr inh)
COc1ccc(NC(=O)c2nc(S(=O)(=O)Cc3ccc(C)cc3)ncc2Cl)cc1	SNCA viab count inconclusive, SNCA expr inh inconclusive (no result: GPT2 inh)
C=CCN1CCc2c(cc(O)c(O)c2Cl)C(c2ccccc2)C1 (stereo not given)	GPT2 inh inconclusive (no result: IP6K1 inh)
CCCCC(=O)Nc1ccccc1C(=O)OCc1cc(=O)n2nc(C3CCCCC3)sc2n1	IP6K1 inh -28 (no result: GPT2 inh) | IP6K1 conf inactive
CC(C)(C)OC(=O)N1CCC(c2c(C(=O)NCCc3ccccc3)cnn2-c2ccc(F)cc2)CC1	IP6K1 inh -26, SNCA expr inh inconclusive (no result: GPT2 inh) | IP6K1 conf inactive
Cc1ccc(C)c(N2CCN(S(=O)(=O)c3csc(C(N)=O)c3)CC2)c1	IP6K1 inh -30.1 (no result: GPT2 inh) | IP6K1 conf inconclusive
Cc1nnc2ccc(N3CCCC(NC(=O)c4cccc(Cl)c4)C3)nn12 (stereo not given)	none (no result: SNCA viab count, SNCA expr inh, GPT2 inh)
CCN(CC)C(=S)SSC(=S)N(CC)CC	IP6K1 inh -56!, SNCA viab count inconclusive, SNCA expr inh inconclusive, GPT2 inh 11µM! | IP6K1 conf 8.9µM
COc1ccc(-c2cccc(C(=O)N3CCC(NC(=O)c4ccc(C)cc4)CC3)c2)nn1	none (no result: SNCA viab count, SNCA expr inh, GPT2 inh)
CCCNc1cc(N2CCC(CCC(=O)Nc3ccc4c(c3)OCCO4)CC2)ncn1	SNCA expr inh inconclusive
Cc1cccc(N(C)c2ccc3cc(S(=O)(=O)N4CCCC4)ccc3n2)c1	none (no result: GPT2 inh)
NCCC(=O)N1CCC(n2nccc2NC(=O)Nc2cccc(F)c2)CC1	IP6K1 inh -30 | IP6K1 conf inactive
COc1ccc(-c2cn3cc(C(=O)NCc4cccnc4)nc3s2)cc1	none
O=[S+]([O-])(NC1CCN(c2ccc3nnc(C4CC4)n3n2)CC1)c1ccccc1	none (no result: SNCA viab count, SNCA expr inh, GPT2 inh)
CN1C(=O)CC[C@H]1c1cccnc1	none
c1ccc2oc(-c3ccnc4ncnn34)cc2c1	none
Cc1cccc(N2CCN(C(=O)c3ccc4c(c3)c(C)c(C)n4C)CC2)c1C	none (no result: GPT2 inh)
NC(=O)N1CCC(CC(=O)N2CCC(C3c4ncc(Br)cc4CCc4cc(Cl)cc(Br)c43)CC2)CC1 (stereo not given)	IP6K1 inh -40, SNCA viab count inconclusive (no result: SNCA expr inh) | IP6K1 conf inconclusive
Cc1ccc(OCc2ccc(-c3nc(C#N)c(N4CCN(c5cccc(Cl)c5)CC4)o3)o2)cc1	IP6K1 inh -34 (no result: GPT2 inh) | IP6K1 conf inactive
COc1cccc(-c2ccc(CN3CCCC3C(=O)NCc3ccccc3)cc2)c1 (stereo not given)	GPT2 inh inconclusive
O=C(NCCCc1ccccc1)C1CCCN(Cc2cccc(-c3ccc(F)cc3F)c2)C1 (stereo not given)	GPT2 inh inconclusive
CC(C)(C)OC(=O)N1CCC(c2c(C(=O)NCc3ccccc3)cnn2-c2ccc(F)cc2)CC1	none (no result: GPT2 inh)
Cc1ccc(CNC(=O)c2nc(S(=O)(=O)Cc3ccc(C)cc3)ncc2Cl)cc1	none (no result: GPT2 inh)
N#CCC(C1CCCC1)n1cc(-c2ncnc3[nH]ccc23)cn1 (stereo not given)	none (no result: SNCA expr inh) | IP6K1 conf inactive
O=Cc1ccc(-c2ccc(C(=O)O)cn2)cc1	IP6K1 inh -27 | IP6K1 conf inactive
COc1ccc(F)cc1-c1ccc(CN2CCCCC2C(=O)NCC(F)F)cc1 (stereo not given)	none (no result: SNCA viab count, SNCA expr inh, GPT2 inh)
Cc1cc(Nc2nc(N[C@@H](C)c3ncc(F)cn3)ncc2Cl)n[nH]1	SNCA viab count inconclusive, SNCA expr inh inconclusive | IP6K1 conf inactive
CCn1c(=O)c2cc(C(=O)N(CC(C)C)CC(C)C)sc2c2ccccc21	IP6K1 inh -26 (no result: GPT2 inh) | IP6K1 conf inactive
Cc1ccc(-n2c(C)cc(/C=C(\C#N)C(=O)Nc3ccc(C)c(C)c3)c2C)cc1	none (no result: GPT2 inh)
O=C(NCCc1ccccc1F)c1ccc2nccn2c1	none
CC(C)NC(=O)c1cn2cc(-c3ccccc3)sc2n1	none
Cc1ncsc1CN1CCC(N2CC3(CCCCC3)C2c2ccccc2)CC1 (stereo not given)	none
COC(=O)N1CC2(Cc3ccccc3N(C(C)=O)C2)C1	IP6K1 inh -25 | IP6K1 conf inactive
O=C(Nc1ccc(Cl)cc1)Nc1ccc2n(c1=O)C[C@H]1C[C@@H]2CN(C(=O)c2ccc3ccccc3c2)C1	SNCA viab count inconclusive, SNCA expr inh inconclusive
COCC(=O)Nc1cccc(-c2nc3cccnc3s2)c1	IP6K1 inh -27 (no result: GPT2 inh) | IP6K1 conf inconclusive
COc1ccccc1CC(=O)N1CC[C@@H](NC(=O)c2cnccn2)[C@H](O)C1	IP6K1 inh -30.9 | IP6K1 conf inactive
O=c1c(O)c(-c2ccc(O)c(O)c2)oc2cc(O)cc(O)c12	IP6K1 inh -55, GPT2 inh 14µM! | IP6K1 conf 0.46µM
O=S(=O)(c1cccc(Cl)c1)n1c(/C=C/c2ccccc2Cl)nc2ccccc21	IP6K1 inh -39.1, SNCA expr inh inconclusive (no result: GPT2 inh) | IP6K1 conf inconclusive
COc1cccc(CCC(=O)N2C[C@@H]3CC[C@H](C2)N(CC2CCC2)C3=O)c1	IP6K1 inh -30.9 | IP6K1 conf inactive
CC1(C)[C@H](Cc2cc(CC3CCCCC3)on2)C[C@@H]1NS(C)(=O)=O	GPT2 inh inconclusive
COC1CN(c2ccc(C)cc2)C12CCN(C(=O)CCCc1ccccc1)CC2 (stereo not given)	none
Cc1cc(C)cc(NC(=O)CCCc2nc(-c3ccco3)no2)c1	IP6K1 inh -27 (no result: GPT2 inh) | IP6K1 conf inactive
CN(C)Cc1nnc(C2CC(NC(=O)c3ccccc3-c3ncn[nH]3)C2)n1C (stereo not given)	IP6K1 inh -28 | IP6K1 conf inactive
O=C(NCC1CC1)c1ccc2nnc(Cc3ccco3)n2c1	IP6K1 inh -27! | IP6K1 conf inconclusive
CN(Cc1ccccc1)C(=O)C[C@@H]1c2nc(NC(=O)c3ccc(F)cc3)sc2C[C@@H]2[C@](C)(CO)[C@H](O)CC[C@]21C	none
COCCN(C)C[C@@H]1CN(C(=O)c2ccc(-c3ccccc3)n2C)C[C@@H]1CO	IP6K1 inh -34 | IP6K1 conf inactive
COc1cccc(C(=O)NC2CCN(c3ccc4nnc(-c5ccccc5)n4n3)CC2)c1	none (no result: SNCA viab count, SNCA expr inh, GPT2 inh)
